Bioassay records deposited in PubChem by several laboratories.
Rows were chosen to be rich in hits. Some 4.6% of all compounds tested hit in one or more screens of this group.
HIF-2a inh = inhibitors of HIF-2a; 786-0 RCC cells HIF-2a reporter, luciferase luminescence, overnight; 360,000 compounds, 0.72% hits; inhibition, % at 18.8 µM; AID 624352;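 active means inhibition of the luminescence signal of 40% or more relative to plate controls, in a single-dose primary screen at 18.75 µM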
CF NFkB inh = inhibitors of cystic fibrosis induced NF-kB | KKLEB NF-kB-GFP reporter, PAF-induced, GFP fluorescence overnight | inhibition, % at 5 µM | 360,000 compounds, 0.86% hits | AID 588850;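 active means at least 50% inhibition at 5 µM, scaled per plate between neutral and stimulator controls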;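 further: PAF is a Pseudomonas aeruginosa culture filtrate used as stimulus; plate controls were PAF-stimulated DMSO wells for no effect and unstimulated DMSO wells for full effect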
Peg3 promoter = reduces Peg3 promoter-driven luciferase expression in HeLa; HeLa PEG-Prom luciferase reporter, luminescence, overnight; inhibition, % at 20 µM; 360,000 compounds, 1.7% hits;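 active means inhibition of at least 50% at 20 µM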
ABHD5 PLIN5 PPI = blocks binding of human ABHD5 to perilipin-5; Split G. princeps luciferase complementation, luminescence, 4 h; inhibition, % at 4 µM; 360,000 compounds, 0.78% hits; Q00G26+Q8WTS1;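 active means inhibition above the mean inhibition across every tested compound plus 3 SD, cut at about 22% in these data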;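 further: 0% = DMSO only wells and the 100% control is not disclosed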
KKLEB cytotox = reduces viability of KKLEB cystic fibrosis airway cells | 360,000 compounds, 0.36% hits | KKLEB CF airway cells viability, ATPlite luminescence, overnight; active compounds read low; cells stimulated with P. aeruginosa culture filtrate | AID 602141 | activity change (cytotoxicity), % at 5 µM;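 active means corrected activity change at or below -50% at 5 µM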
Mdm2 MdmX PPI = disrupts the human Mdm2-MdmX interaction | SaOS-2 split-luciferase Mdm2/MdmX complementation, luminescence | O15151+Q00987 | inhibition, % at 8 µM | AID 485346 | 330,000 compounds, 3% hits;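 active means inhibition of at least 50% at 8 µM in the primary screen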
Target sequence (O15151 whole entry, looked up): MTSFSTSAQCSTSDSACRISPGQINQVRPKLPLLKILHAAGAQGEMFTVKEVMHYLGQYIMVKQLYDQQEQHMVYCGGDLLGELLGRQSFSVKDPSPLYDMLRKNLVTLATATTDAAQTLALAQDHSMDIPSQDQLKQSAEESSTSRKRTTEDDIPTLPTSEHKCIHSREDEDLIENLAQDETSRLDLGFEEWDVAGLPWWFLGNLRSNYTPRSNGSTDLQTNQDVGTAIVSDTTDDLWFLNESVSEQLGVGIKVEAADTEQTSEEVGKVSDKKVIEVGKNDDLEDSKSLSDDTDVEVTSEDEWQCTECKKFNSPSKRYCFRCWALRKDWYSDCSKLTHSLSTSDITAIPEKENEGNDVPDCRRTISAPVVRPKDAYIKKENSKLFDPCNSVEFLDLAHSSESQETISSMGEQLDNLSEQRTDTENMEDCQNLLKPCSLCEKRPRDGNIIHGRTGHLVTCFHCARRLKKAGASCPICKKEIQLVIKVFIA
Target sequence (Q00987 whole entry, looked up): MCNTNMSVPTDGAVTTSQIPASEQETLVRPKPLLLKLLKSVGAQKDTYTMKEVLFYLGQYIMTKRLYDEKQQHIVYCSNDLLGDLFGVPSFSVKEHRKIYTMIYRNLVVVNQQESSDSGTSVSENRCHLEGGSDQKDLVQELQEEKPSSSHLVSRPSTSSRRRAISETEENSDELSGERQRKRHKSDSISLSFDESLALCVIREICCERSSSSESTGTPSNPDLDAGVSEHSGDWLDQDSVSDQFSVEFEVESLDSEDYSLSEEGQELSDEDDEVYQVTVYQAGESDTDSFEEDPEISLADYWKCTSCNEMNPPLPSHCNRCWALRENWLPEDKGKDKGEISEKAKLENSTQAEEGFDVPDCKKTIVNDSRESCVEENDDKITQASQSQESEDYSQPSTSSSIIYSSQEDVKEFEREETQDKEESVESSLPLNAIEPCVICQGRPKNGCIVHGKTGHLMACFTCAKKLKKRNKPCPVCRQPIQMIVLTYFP
ABHD5 PLIN5 conf = ABHD5-PLIN5 interaction inhibition, confirmed; shares compounds with ABHD5 PLIN5 PPI; biochemical ABHD5-PLIN5 interaction, luminescence; inhibition, % at 4 µM; 2,200 compounds, 67% hits; in the data active means inhibition above about 23%;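 further: 0% = DMSO vehicle wells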
HNF4 counter = active in HNF4 split-luciferase counter-screen for ABHD5-PLIN5 inhibitors; 2,200 compounds, 77% hits; shares compounds with ABHD5 PLIN5 PPI; HNF4 dimerization, luminescence, biochemical; inhibition, % at 4 µM; AID 651674;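 active means mean inhibition across replicate wells exceeding the computed hit threshold, cut at about 13% in these data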;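 further: light from luciferase halves that rejoin when HNF4 fusion proteins dimerize; 0% = DMSO only wells and the 100% control is not given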
HIF-2a inh conf = HIF-2a inhibition, single concentration confirmation; shares compounds with HIF-2a inh; 786-0 RCC cells, HIF-2a luciferase reporter luminescence, overnight; inhibition, % at 18.8 µM; 1,800 compounds, 56% hits;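 active means mean inhibition across four replicates of at least 40 percent at the single tested concentration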
HIF-1a counter = counter-screen for HIF-2a inhibitors: HIF-1a inhibition in MiaPaCa-2 cells. shares compounds with HIF-2a inh. MiaPaCa-2 HIF-1a luciferase reporter, desferoxamine, overnight. inhibition, % at 18.8 µM. 1,800 compounds, 72% hits. AID 651589;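 active means mean inhibition of the reporter signal across four replicates at the single tested dose of 50% or more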
Starred values were filed as active, the others as inactive; nt = no result shown.

SMILES	HIF-2a inh	CF NFkB inh	Peg3 promoter	ABHD5 PLIN5 PPI	KKLEB cytotox	Mdm2 MdmX PPI	ABHD5 PLIN5 conf	HNF4 counter	HIF-2a inh conf	HIF-1a counter
Clc1ccc(N=c2ssnc2Cl)nc1	20	-32	26	-14	10	26	nt	nt	nt	nt
COc1ccc(C2C3=C(CC(C)(C)CC3=O)Oc3ncn(CC(C)C)c(=N)c32)cc1 (stereo not drawn)	19	-1	21	2	6	14	nt	nt	nt	nt
O=C(Cn1sc2ccccc2c1=O)Nc1ccc(Br)cc1	7	-3	0	65*	-9	nt	81*	118*	nt	nt
O=C(/C=C/c1cccnc1)/C=C/c1cccnc1	95*	75*	109*	95*	3	nt	102*	108*	66*	107*
O=C(COC(=O)c1ccc([N+](=O)[O-])o1)NC1CCCc2ccccc21 (stereo not drawn)	-5	1	16	-4	1	13	nt	nt	nt	nt
CC(C)C[C@H]1CNC(=O)C(=O)N1C[C@H]1CCCN1C[C@H](CC(C)C)N1C[C@H](Cc2ccccc2)N(CCc2ccccc2)C(=O)C1=O	-2	-17	-16	-3	2	nt	nt	nt	nt	nt
COc1ccc2oc(=O)c(-c3nnc(NCc4ccco4)s3)cc2c1	-195	-16	-45	60*	7	-3	21	43*	nt	nt
O=C(/C=C/c1ccccc1)CC(O)(c1ccccc1)C(F)(F)F (stereo not drawn)	73*	53*	105*	81*	-58*	31	99*	89*	44*	104*
COc1cc(NC(=O)c2ccno2)cc(C(=O)Nc2cccc(C(F)(F)F)c2)c1	-20	-4	1	7	12	34	nt	nt	nt	nt
O=S(=O)(/N=S1\CC=CCN1S(=O)(=O)c1ccccc1)c1ccccc1 (stereo not drawn)	13	4	0	92*	-12	nt	17	85*	nt	nt
CC(C)(C)c1ccc(C(=O)Nc2ccc(CN3CCS(=O)(=O)CC3)cc2)cc1	-30	-5	-42	3	-9	0	nt	nt	nt	nt
CCOC(=O)c1c(-n2cnnn2)sc2c1CCCC2	3	8	-4	0	-5	-5	nt	nt	nt	nt
NC(=O)C1=C(c2ccccc2)c2ccccc2C1=O	51*	16	22	74*	-11	nt	93*	94*	39	-3
Cc1ccc([N+](=O)[O-])cc1NC(=O)CSc1nncn1-c1ccccn1	8	4	6	24*	1	17	-2	5	nt	nt
O=C(/C=C/c1ccc(Cl)cc1)c1cccnc1	32	12	44	80*	-4	11	96*	100*	nt	nt
C=CCN1C(=O)N/C(=C/c2ccc(C)o2)C1=O	40*	-9	-15	31*	1	7	14	88*	-33	-13
CCOC(=O)Cc1csc(NC(=O)NC2(C(F)(F)F)Oc3ccccc3O2)n1	21	-14	15	26*	-1	31	62*	91*	nt	nt
O=C(NC1=NCCCCC1)c1cccc2ccccc12	13	10	-3	1	6	-6	nt	nt	nt	nt
O=C(N/N=C/c1ccccc1OC(=O)c1ccc2c(c1)OCO2)c1cccc(F)c1	-116	-25	-62	-3	-4	14	nt	nt	nt	nt
CN(Cc1cnc2nc(N)nc(N)c2n1)c1ccc(C(=O)NC(CCC(=O)O)C(=O)O)c2ccccc12 (stereo not drawn)	32	-20	24	-3	6	nt	nt	nt	nt	nt
Cc1ccc(/C=C/C(=O)N2CCc3ccccc32)o1	-209	-6	-133	24*	-2	-223	16	50*	nt	nt
CNc1ccc(Br)cc(C(=O)/C=C/c2cc(OC)ccc2OC)c1=O	43*	10	26	26*	-12	14	63*	58*	95*	88*
COc1ccc(C(=O)/C=C2/C(=O)Nc3ccccc32)cc1OC	40*	23	30	43*	-11	39	53*	85*	42*	44
CN(C)Cc1csc(NC(=O)Nc2ccccc2-c2ccccc2)n1	-3	5	9	14	-8	nt	nt	nt	nt	nt
O=C(Nc1cccc(F)c1)/C(=C\c1ccco1)NC(=O)c1ccco1	-10	-10	0	27*	4	-16	3	0	nt	nt
SMILES	HIF-2a inh	CF NFkB inh	Peg3 promoter	ABHD5 PLIN5 PPI	KKLEB cytotox	Mdm2 MdmX PPI	ABHD5 PLIN5 conf	HNF4 counter	HIF-2a inh conf	HIF-1a counter
CCN(CC)CCN=c1c(C)nc(C#N)c(N)n1O	10	-16	9	-9	4	nt	nt	nt	nt	nt
COc1ccc(-n2nc(C(=O)NCC(=O)NCCN(C)C)c3ccccc3c2=O)cc1	8	-2	-17	-4	2	-11	nt	nt	nt	nt
FC(F)(F)c1ccccc1Cc1c(-c2ccco2)nc2ccc(Cl)cn12	37*	27	10	34*	-18	nt	46*	63*	1	64*
COc1cc(/C=C/C(=O)c2ccc(C)cc2)ccc1OCC#N	86*	41	103*	45*	-38	25	72*	54*	25	102*
CCCC(=O)N1CCCC(c2cc(C(=O)NCc3cccnc3)no2)C1 (stereo not drawn)	3	-10	-10	5	7	nt	nt	nt	nt	nt
CC1CCCN(C(=O)C2CCN(S(=O)(=O)c3ccccc3)CC2)C1 (stereo not drawn)	9	-10	18	1	-6	5	nt	nt	nt	nt
C=C(CN(C)C)C(=O)c1ccc(OC2OC(COC(C)=O)C(OC(C)=O)C(OC(C)=O)C2OC(C)=O)cc1 (stereo not drawn)	89*	60*	100*	39*	-28	nt	99*	106*	96*	105*
CCCOc1ccc(F)cc1-c1cc(C(=O)NCc2cccc(Cl)c2)[nH]n1	-2	0	-6	-5	-6	nt	nt	nt	nt	nt
COc1ccc(C(CNC(=O)c2ccc(OCc3csc(C)n3)cc2)N2CCCC2)cc1 (stereo not drawn)	-11	-9	-8	-3	0	nt	nt	nt	nt	nt
